# Test results published in PubChem BioAssay (NCI).
# The panel holds about 83,000 compounds, 20% with a hit somewhere; the sample as a whole holds those more often.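 A percent growth of 40 corresponds to 60% growth inhibition; 0 means no net growth; -100 means all cells died. Active threshold: below 10.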 A number with no mark means an inactive call. Activity calls are given as the source filed them.
# System: HL-60(TB) leukemia
# Assay: NCI-60 one-dose screen, 48 h (100 = growth as untreated, 0 = no growth, -100 = all killed)
# Conditions: 10 µM unless noted
row,Structure (SMILES),growth
1,CC(C)=C[C@@H]1c2c(c3ccccc3n(C)c2=O)O[C@H]2c3c(c4ccccc4n(C)c3=O)OC(C)(C)[C@@H]12,20.4%
2,CC(C)(C)n1cc(-c2ccnc(NCCNS(=O)(=O)c3ccc(C(F)(F)F)cc3)c2)c(-c2ccccc2)n1,83.9%
3,Cc1nc(Nc2ccc(S(=O)(=O)Nc3cc(C)on3)cc2)c2ccccc2n1,101%
4,Cc1c(C(=N)C(C#N)C#N)c(=N)oc2c1ccc1ccccc12,65.2%
5,N#CC(C#N)C(C#N)C#N,98.6%
6,C#CC#CC#CC#CC#CC#CC#CC#CC[C@@H]1OC[C@@H](COC(=O)O[C@@H](C(=O)O[C@H]2C[C@@]3(O)[C@@H](OC(=O)c4ccccc4)[C@@H]4[C@]5(OC(C)=O)CO[C@@H]5C[C@H](O)[C@@]4(C)C(=O)[C@H](OC(C)=O)C(=C2C)C3(C)C)[C@@H](NC(=O)c2ccccc2)c2ccccc2)O1,2.63% (active)
7,COc1cc(F)c(/C=C/c2cc(/C=C/c3cc(OC)c(OC)cc3F)n(-c3cc(F)cc(F)c3)n2)cc1OC,87.6%
8,O=C(O)c1ccc2cccnc2c1O,-20.5% (active)
9,COc1ccc(CCN2CC=Cn3c2nc2ccccc2c3=O)cc1,-8.02% (active)
10,O=C1CSC(c2ccc(O)cc2)N1c1nnc(Cn2cnnc2)o1 (configuration not stated),59.1%
11,Clc1ccc(Nc2nnc(CNc3ccccc3)c3ccccc23)cc1,-13.4% (active)
12,O=C(COc1cccc(/C=C2\Oc3ccccc3C2=O)c1)c1ccc([N+](=O)[O-])cc1,83.7%
